SMILES strings stand for the structures. The panel holds about 83,000 compounds, 20% with a hit somewhere; the sample as a whole holds those more often.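 Single-dose data. Exposure time 48 hours. Values below 10 considered active.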 A number with no mark means an inactive call. Calls of active or inactive are those of the source.

Common to all, as to experiment: NCI-60 one-dose screen, 48 h (100 = growth as untreated, 0 = no growth, -100 = all killed)
What all share (conditions): 10 µM unless noted

In assay [1] the test system is SR leukemia.
Assay [2] relates to RPMI-8226 leukemia.
In assay [3] the test system is OVCAR-8 ovarian.
Assay [4] deals with OVCAR-5 ovarian.
The test system of assay [5] is OVCAR-4 ovarian.
Assay [6] deals with SK-OV-3 ovarian.
In assay [7] the test system is IGROV1 ovarian.
Assay [8] has as its system OVCAR-3 ovarian.
The subject of assay [9] is HS 578T breast.
For assay [10], the system named is NCI/ADR-RES ovarian.

As to `O=C(Nc1cccnc1Nc1ccc(Cl)cc1)c1cn(Cc2ccc(F)cc2)nn1`, the growth in assay [1] was 106%; in assay [2], 85%; in assay [3], 96.2%; in assay [4], 105%; in assay [5], 89.8%; in assay [6] it was 108%. Further, the growth is 107% in assay [7], 107% in assay [8] and 93.2% in assay [9].

As for `CC1(C)CCC(S(=O)(=O)c2ccc3c(c2)/C(=N\O)c2cc(S(=O)(=O)N4CCN(c5ccc(F)cc5O)CC4)ccc2-3)CC1`, the growth in assay [1] is -48.5% (active); in assay [2] it was -45.9% (active); in [3], -71.7% (active); in [4] it was -69.3% (active); in assay [5] it was -94% (active); in assay [6], -98.5% (active). Further, the growth was -38.4% (active) in assay [7], -83.4% (active) in assay [8], -54.1% (active) in assay [9] and -3.41% (active) in assay [10].

As to `CC(C)CN1CC(C(=O)Nc2ccc3c(c2)-c2ccccc2C3)CC1=O` (stereo not drawn), the growth in [1] was 63.4% [50 µM]; in assay [2], 55% [50 µM]; in [3] it was 48.5% [50 µM]; in assay [4] it was 69.8% [50 µM]; in assay [5], 71.2% [50 µM]; in [6] it was 74.6% [50 µM]. Besides, the values for the growth in assay [7], in [8] and in [9] were 67.9% [50 µM], 75.6% [50 µM] and 28.8% [50 µM], respectively.

For the compound `CCn1cc(C(=O)N/N=C/c2ccc(Br)cc2)c(=O)c2cc(F)c(N3CCNC(C)C3)c(F)c21` (stereo not drawn), the growth in [1] was 4.35% (active); in assay [2], -14.8% (active); in [3], 57.8%; in [4], 94%; in [5], 81.7%; in assay [6], 109%. For the same compound, the growth in assay [7] is 71.3%; in assay [8], 52.9%; in assay [9] it was 73%.

For the compound `CC(C)c1ccc(C(=O)Nc2sc3cc(O)ccc3c2C#N)cc1`, the growth in [1] was 0.658% (active); in assay [2], 21.2%; in assay [3], 51.2%; in [4], 87.8%; in assay [5], 58%; in assay [6], 50.2%. Besides, the figures for the growth in [7], in assay [8] and in assay [9] were 31.1%, 16.4% and 26.6%, respectively.

For the compound `Fc1ccc(CNc2c3ccccc3nc3ccccc23)cc1`, the growth in assay [1] was 6.59% (active); in assay [2] it was -0.445% (active); in assay [3] it was 22.3%; in [4], 38.5%; in assay [5], 33.2%; in assay [6], 39.9%. The results for the growth in [7], in [8] and in assay [9] were 21.9%, 38.7% and 39.5%, respectively.

For `O=C(N/N=C/c1ccc(O)cc1O)c1ccc(Nc2ccnc(C(F)(F)F)c2)cc1`, the growth in assay [1] was 91.8%; in assay [2] it was 59.2%; in [3], 48.2%; in assay [4], 53.2%; in assay [5], 38.6%; in assay [6], 38.9%. The values for the growth in assay [7], in assay [8] and in [9] were 77.1%, 61.6% and 86.4%, respectively.

`COc1ccc(Cc2cnc(NC(=O)c3sc4ccccc4c3Cl)s2)cc1`: the growth in [1] was 9.94% (active); in assay [2], 28.3%; in assay [3], 18.7%; in assay [4], 48.4%; in [5], 60.5%; in [6], 33.9%. Further, the growth was 25.9% in assay [7], -8.48% (active) in assay [8] and 8.78% (active) in assay [9].

As to `Cn1ncc2ccc(-c3nc(-c4ccccc4)[nH]c3-c3n[nH]c(=O)n3C3CC3)cc21`, the growth in assay [1] is 82.9%; in [2] it was 94%; in assay [3], 99%; in [4], 98%; in assay [5] it was 93.6%; in assay [6], 94.5%. Also, the growth in [7] is 111%; in assay [8] it was 107%; in [9] it was 100%; in [10] it was 107%.

In the case of `O=C(/C=C/C12c3ccccc3C(c3ccccc31)C1C(=O)NC(=O)C12)c1ccccn1` (stereo not drawn), the growth in assay [1] was -8.33% (active); in assay [2] it was -27.6% (active); in [3] it was 1.98% (active); in [4], 21%; in assay [5], 35.3%; in [6], 5.83% (active). Further, the growth in assay [7] was -12.3% (active); in [8] it was -8.72% (active); in assay [9], 40.1%; in assay [10] it was 11.3%.

With `COc1cccc(/C=C/C(=O)c2cc3c(N)c(C(=O)Nc4ccccc4C)sc3nc2C)c1`, the growth in assay [1] is 10.8%; in assay [2], -20.8% (active); in assay [3], -33.9% (active); in [4], 87.2%; in assay [5], 70.9%; in [6] it was 104%. The results for the growth in [7], in assay [8] and in assay [9] were 19.4%, 3.31% (active) and 13.9%, respectively.

On to `Cn1cc(-c2ccc3cc(-c4ccc(CC(=O)Nc5cc(C(C)(C)C)on5)cc4)cnc3c2)cn1`, for which the growth was 3.71% (active) in assay [1]; 19.6% in assay [2]; 20.4% in assay [3]; 56.7% in [4]; -21.9% (active) in [5]; 5.31% (active) in assay [6]. Further, the growth in [7] is 3.11% (active); in assay [8] it was 48.9%; in assay [9], 9.69% (active).

Consider `O=C(c1ccc(F)c(Cl)c1)N1c2ccccc2Sc2ccccc21`, for which the growth in assay [1] was 34%; in assay [2], 52.6%; in assay [3], 89.9%; in [4], 87.3%; in assay [5], 80.1%; in assay [6], 89.2%. Also, the figures for the growth in [7], in assay [8] and in [9] were 71.2%, 63.2% and 79.3%, respectively.

With `COC(=O)C1=C(C(=O)Nc2cccnc2)C2OC1(C(Cc1ccccc1)Oc1ccccc1)C1OC21` (stereo not drawn), the growth was -23.7% (active) in assay [1]; -11.8% (active) in assay [2]; 86.4% in assay [3]; 79.7% in assay [4]; 75% in [5]; 98.3% in assay [6]. Moreover, the growth in [7] was 77.7%; in assay [8], -53.5% (active); in assay [9], 101%; in assay [10] it was 103%.

For `CCN1C(=S)N(CC)C2C1NC(=S)N2/N=C/C=C/c1ccccc1OC` (stereo not drawn), the growth was 15.2% in assay [1]; 24.6% in assay [2]; 12.5% in [3]; 27.2% in assay [4]; 44.2% in [5]; 35% in assay [6]. The growth is 19.5% in assay [7], -48% (active) in assay [8] and 16.3% in assay [9].

`CN(Cc1cnc2nc(N)nc(N)c2n1)c1c(Cl)cc(C(=O)NC(CCC(=O)O)C(=O)O)cc1Cl` (stereo not drawn): the growth was 42.4% in assay [1]; 45.3% in [2]; 17.8% in assay [3]; 48.7% in [4]; 55.1% in assay [5]; 56.3% in assay [6]. The growth in [7] was 28.3%; in [8] it was 48.1%; in assay [9] it was 66.1%.

In the case of `COc1ccc2c(c1)c(-c1nonc1-c1c[nH]c3ccc(Br)cc13)cn2C`, the growth in [1] was 14.6%; in assay [2] it was 45.5%; in [3], 48.2%; in [4] it was 55.3%; in [5] it was 55.1%; in assay [6], 58.4%. Besides, the growth is 52.7% in [7], 41.1% in [8] and 59.1% in assay [9].

`COc1ccc(-c2cc(-c3ccc(OC)cc3)nc(NCCCNc3ccnc4cc(Cl)ccc34)n2)cc1`: the growth in assay [1] is 5.81% (active); in assay [2], 7.42% (active); in assay [3] it was -51.3% (active); in assay [4], 105%; in [5], -16.5% (active); in [6], 76.8%. The figures for the growth in assay [7], in assay [8] and in assay [9] were -62.6% (active), 91.7% and 83.5%, respectively.

As to `CCCCCCCCn1ccc2cc(NC(=O)Cn3cc(CN4CCN(CC)CC4)nn3)ccc21`, the growth is 2.27% (active) in assay [1]; -10.7% (active) in [2]; 83% in [3]; 94% in assay [4]; 81.5% in [5]; 99.6% in assay [6]. The growth was 88.6% in assay [7], 66.8% in assay [8] and 86.2% in assay [9].

Consider `O=C1c2cc3c(cc2-c2c1c1ccc(Cl)cc1c(=O)n2C[C@H](O)CO)OCO3`, for which the growth in [1] is -2.7% (active); in assay [2] it was -11.9% (active); in assay [3] it was 3.37% (active); in assay [4], -7.3% (active); in assay [5], 4.86% (active); in assay [6] it was -2% (active). In addition, the growth is 8% (active) in assay [7], -17.3% (active) in assay [8] and 26.2% in assay [9].

`O=C(N/N=C/c1ccc([N+](=O)[O-])cc1)c1ccc2nc(-c3ccc(Cl)cc3)[nH]c2c1`: the growth was -8.49% (active) in assay [1]; 10.8% in assay [2]; 21.6% in assay [3]; 53.2% in assay [4]; 23% in assay [5]; 60.5% in assay [6]. Moreover, the growth in [7] is 19.1%; in [8], 11.3%; in assay [9], 36.8%.

For the compound `COc1cc(C2C3=C(COC3=O)N(CCO)c3cc4c(cc32)OCCO4)cc(OC)c1OC` (stereo not drawn), the growth in [1] is 1.09% (active); in assay [2], 21.9%; in assay [3] it was 6.75% (active); in assay [4], 41.5%; in assay [5], 24.9%; in [6], 5.64% (active). Further, the growth in assay [7] was 4.17% (active); in assay [8] it was -55.6% (active); in assay [9], -4.92% (active).

As to `Cc1cc(C)cc(Nc2ccc([N+](=O)[O-])c(NCCN3CCOCC3)n2)c1`, the growth is 17% in assay [1]; 11.5% in assay [2]; 20% in assay [3]; 52.9% in [4]; 52.6% in [5]; 50.3% in assay [6]. The values for the growth in [7], in assay [8] and in [9] were 23.5%, 2.95% (active) and 21.6%, respectively.

For `O=[N+]([O-])/C(=C\c1ccco1)c1ccccc1Cl`, the growth in assay [1] was 55.3%; in assay [2], 85.9%; in assay [3] it was 81.6%; in [4], 75.4%; in assay [5], 69.3%; in assay [6], 60.1%. The growth was 75.7% in [7], 77.9% in assay [8] and 84.8% in assay [9].

On to `Cc1ccc(C)c(-n2c(-c3ccc(Br)cc3)csc2=NC(=O)c2ccccc2F)c1`, for which the growth in assay [1] was -11.5% (active); in assay [2], -11.2% (active); in assay [3], 65.3%; in assay [4] it was 112%; in [5], 40.6%; in [6] it was 86.9%. Besides, the values for the growth in [7], in assay [8] and in assay [9] were 213%, 75.5% and 101%, respectively.

Take `C=C1C(=O)O[C@H]2[C@H]1CC/C(COC(=O)/C=C\C(=O)NCc1ccc(Cn3c(=O)sn(-c4ccccc4)c3=O)cc1)=C\CC[C@@]1(C)O[C@@H]21`: the growth is 72.4% in [1]; 40.5% in assay [2]; 91.2% in [3]; 98.3% in [4]; 85% in assay [5]; 108% in [6]. The growth is 77.4% in assay [7], 39.5% in assay [8] and 90.3% in [9].

For `COc1ccc(C(c2cc(OC)c(OC)c(OC)c2)N2CCN(Cc3ccccc3)CC2)cc1` (stereo not drawn), the growth in assay [1] is 16.1%; in assay [2], 84.1%; in assay [3], 92.6%; in assay [4], 84.7%; in assay [5] it was 97%; in assay [6], 66.2%. For the same compound, the growth in assay [7] was 63%; in [8], 69%; in [9], 59.1%; in [10], 61.6%.

As to `Cc1ccc(-c2nc(C#N)c(S(=O)(=O)NCCO)o2)cc1`, the growth is -7.78% (active) in [1]; 1.81% (active) in [2]; 64.7% in assay [3]; 94.5% in [4]; 86.9% in assay [5]; 95.7% in [6]. The growth in [7] is 65.1%; in [8] it was 41.3%; in assay [9], 107%; in assay [10], 81%.
